Hits are enriched below; roughly 2.5% of the tested compounds scored in any of these assays.
MEKK2 mut-MEK5 = signal of MEK5 binding to mutant human MEKK2 PB1 domain; percent response, % at 10 µM; bead flow cytometry, Alexa488-MEK5 binding to MEKK2 mutant; hit rate 0.35% among 290,000; AID 1530; in the data active means percent response above about 24%, passing the limit was not always enough
MEKK2wt PB1 HTS = raises or lowers MEK5 binding to wildtype human MEKK2 PB1 domain | binding response (% of control), % at 10 µM | bead flow cytometry, Alexa488-MEK5 binding to MEKK2 WT; actives lie on both sides | hit rate 1.1% among 290,000; in the data active means binding response below about 67% or above about 130%
GRK2 inh = inhibitors of human GRK2 displacing RNA aptamer; inhibition of aptamer binding, % at 10 µM; bead flow cytometry, FAM-aptamer displacement from GRK2; hit rate 0.59% among 330,000; P25098;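 active means inhibition of aptamer binding above 40%, roughly 3 SD of noise, on plates passing a quality check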;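 further: median bead fluorescence of bound FAM aptamer so fluorescent compounds give negative values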
Target sequence (P25098 whole entry, looked up): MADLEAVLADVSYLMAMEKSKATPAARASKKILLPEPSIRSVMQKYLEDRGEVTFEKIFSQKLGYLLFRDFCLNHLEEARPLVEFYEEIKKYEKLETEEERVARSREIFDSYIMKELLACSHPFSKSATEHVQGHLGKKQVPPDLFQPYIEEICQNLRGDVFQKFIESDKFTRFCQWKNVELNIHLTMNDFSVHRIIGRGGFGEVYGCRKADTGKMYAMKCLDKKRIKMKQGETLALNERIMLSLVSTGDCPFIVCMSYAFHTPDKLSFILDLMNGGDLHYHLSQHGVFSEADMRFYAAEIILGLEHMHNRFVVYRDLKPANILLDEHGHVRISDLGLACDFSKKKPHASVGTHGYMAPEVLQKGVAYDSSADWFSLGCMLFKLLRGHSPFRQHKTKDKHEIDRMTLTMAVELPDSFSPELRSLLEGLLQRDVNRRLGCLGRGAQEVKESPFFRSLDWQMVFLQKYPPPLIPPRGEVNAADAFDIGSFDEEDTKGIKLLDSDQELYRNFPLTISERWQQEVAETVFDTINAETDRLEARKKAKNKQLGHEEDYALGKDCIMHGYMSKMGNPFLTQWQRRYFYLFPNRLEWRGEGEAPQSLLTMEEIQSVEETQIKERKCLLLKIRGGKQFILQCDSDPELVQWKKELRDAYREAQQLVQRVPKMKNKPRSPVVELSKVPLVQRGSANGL
MEKK3 PB1 HTS = MEKK3-MEK5 PB1 interaction, increase or decrease; Q99759; bead-based flow cytometry, Alexa488-MEK5 binding to MEKK3; actives lie on both sides; 0 = blocked by unlabeled MEK5, 100 = vehicle; binding response (% of control), % at 10 µM; hit rate 1.4% among 290,000;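 active means binding response more than 3 SD above or below the average of its plate-row segment, actives on both sides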;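 further: Alexa488 bead fluorescence after subtracting the streptavidin-only scavenger bead signal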
Numbers without * were called inactive; ! = not active in a repeat; [ ] = another dose, or the depositor's remark.

O=C(CSc1nnc(CNC(=O)c2ccco2)o1)Nc1ccc(F)cc1F was read as MEKK2 mut-MEK5 3, MEKK2wt PB1 HTS 103, GRK2 inh 0 and MEKK3 PB1 HTS 102.
CCC1Sc2ccc(S(=O)(=O)CCC(=O)NCc3ccc(C)o3)cc2NC1=O (stereo not drawn) was read as MEKK2 mut-MEK5 3, MEKK2wt PB1 HTS 101, GRK2 inh 20 and MEKK3 PB1 HTS 99.
`Cc1ccc2c(c1)c1c(n2CC(O)CNC(C)(C)C)CCCC1` (stereo not drawn) gave MEKK2 mut-MEK5 15, MEKK2wt PB1 HTS 158* and MEKK3 PB1 HTS 116.
CN1CCCC1=Nc1c2c(nc3ccccc13)N(C)CC2 was read as MEKK2 mut-MEK5 -2, MEKK2wt PB1 HTS 94, GRK2 inh 0 and MEKK3 PB1 HTS 92.
Screening C/C(CC(=O)NCCc1ccccc1)=N\NC(=O)COc1ccc(Br)cc1 returned MEKK2 mut-MEK5 -4, MEKK2wt PB1 HTS 100, GRK2 inh 2 and MEKK3 PB1 HTS 102.
For O=C(c1coc(=O)c(Br)c1)N1CCOCC1 the results were MEKK2 mut-MEK5 -6, MEKK2wt PB1 HTS 88 and MEKK3 PB1 HTS 90.
Screening O=C(O)c1cccc(-n2cccc2/C=C\[N+](=O)[O-])c1 returned MEKK2 mut-MEK5 8, MEKK2wt PB1 HTS 100, GRK2 inh 18 and MEKK3 PB1 HTS 101.
Screening Cc1cccc(C(=O)NNC(=O)c2ccccc2C)c1 returned MEKK2 mut-MEK5 10, MEKK2wt PB1 HTS 109, GRK2 inh 1 and MEKK3 PB1 HTS 108.
Screening CC(C)(C)C(=O)/C=c1\s/c(=C\c2ccc(-c3ccc([N+](=O)[O-])cc3)o2)c(=O)n1CC(=O)NC(N)=O returned MEKK2 mut-MEK5 396*, MEKK2wt PB1 HTS 241*, GRK2 inh 1 and MEKK3 PB1 HTS 111.
For O=C(c1sc2ccccc2c1Cl)N1CCN(c2ccccc2F)CC1 the results were MEKK2 mut-MEK5 -4, MEKK2wt PB1 HTS 95 and MEKK3 PB1 HTS 97.
For O=C(CCN1C(=O)C2C3CCC(C3)C2C1=O)Nc1ccccc1C(F)(F)F (stereo not drawn) the results were MEKK2 mut-MEK5 -6, MEKK2wt PB1 HTS 95, GRK2 inh 1 and MEKK3 PB1 HTS 89.
Screening COc1cccc(C2C3=C(N=c4s/c(=C\c5cccc(O)c5)c(=O)n42)c2ccccc2CC3)c1OC (stereo not drawn) returned MEKK2 mut-MEK5 1, MEKK2wt PB1 HTS 97, GRK2 inh 1 and MEKK3 PB1 HTS 133*.
For CC1CCCN(CCCOc2ccc(Cl)cc2Br)C1 (stereo not drawn) the results were MEKK2 mut-MEK5 -1, MEKK2wt PB1 HTS 100, GRK2 inh 0 and MEKK3 PB1 HTS 99.
Cc1ccc(CON=C2CCN(c3ncc(C(F)(F)F)cc3Cl)CC2)cc1 was read as MEKK2 mut-MEK5 -1, MEKK2wt PB1 HTS 102, GRK2 inh 2 and MEKK3 PB1 HTS 103.
Screening O=C1NCCN(Cc2ccoc2)C1CC(=O)N(CCO)Cc1ccccc1 (stereo not drawn) returned MEKK2 mut-MEK5 -4, MEKK2wt PB1 HTS 100, GRK2 inh 2 and MEKK3 PB1 HTS 101.
Screening COc1cccc(CNC(=O)CCS(=O)(=O)c2ccc3c(c2)NC(=O)C(C)S3)c1 (stereo not drawn) returned MEKK2 mut-MEK5 8, MEKK2wt PB1 HTS 102, GRK2 inh 20 and MEKK3 PB1 HTS 103.
Screening Oc1ccc(N=C/C=C/c2ccc(Br)cc2)cc1-c1nc2ccccc2s1 returned MEKK2 mut-MEK5 3, MEKK2wt PB1 HTS 105, GRK2 inh 41* and MEKK3 PB1 HTS 104.
COc1ccc2c(C)cc(SCC(=O)Nc3nsc(-c4ccc(C)cc4)n3)nc2c1 was read as MEKK2 mut-MEK5 -4, MEKK2wt PB1 HTS 95, GRK2 inh 45* and MEKK3 PB1 HTS 106.
CN1CCN(CCCNC(=O)c2ccc(/C=C3\Oc4ccccc4N(Cc4ccccc4F)C3=O)cc2)CC1 was read as MEKK2 mut-MEK5 29*, MEKK2wt PB1 HTS 159*, GRK2 inh 0 and MEKK3 PB1 HTS 104.
Cc1cccc(CN2C(=O)/C(=C\c3ccc(C(=O)NCCCN4CCN(C)CC4)cc3)Oc3ccccc32)c1 was read as MEKK2 mut-MEK5 36*, MEKK2wt PB1 HTS 162*, GRK2 inh 0 and MEKK3 PB1 HTS 105.
COc1ccccc1CNC(=O)C1CCCN(S(=O)(=O)c2cccc3nonc23)C1 (stereo not drawn) was read as MEKK2 mut-MEK5 1, MEKK2wt PB1 HTS 106, GRK2 inh 1 and MEKK3 PB1 HTS 102.
Cc1ccc([N+](=O)[O-])c(OCCCN2CCC(Cc3ccccc3)CC2)c1 was read as MEKK2 mut-MEK5 15, MEKK2wt PB1 HTS 143*, GRK2 inh 0 and MEKK3 PB1 HTS 111.
CC1=CCC(C(=O)O)C(C(=O)NC2CCCCC2)C1 (stereo not drawn) was read as MEKK2 mut-MEK5 -2, MEKK2wt PB1 HTS 97, GRK2 inh 89* and MEKK3 PB1 HTS 102.
`Cc1ccc(Nc2cc(C)c3c(O)cccc3n2)cc1C` gave MEKK2 mut-MEK5 8, MEKK2wt PB1 HTS 127, GRK2 inh 0 and MEKK3 PB1 HTS 102.
`CCC1CCCCN1CCCNC(=O)C1CCN(c2nnc(-n3cccc3)s2)CC1` (stereo not drawn) gave MEKK2 mut-MEK5 14, MEKK2wt PB1 HTS 141*, GRK2 inh 0 and MEKK3 PB1 HTS 102.
Screening O=C(NNC(=O)c1ccc([N+](=O)[O-])cc1)c1ccc(F)cc1 returned GRK2 inh 0.
Screening CN(C(=S)NC(=O)C12CC3CC(CC(C3)C1)C2)c1ccc(O)cc1 returned GRK2 inh 59*.
`CN(C)S(=O)(=O)c1ccc(C(=O)NCc2ccco2)cc1` gave MEKK2 mut-MEK5 -11, MEKK2wt PB1 HTS 94, GRK2 inh 0 and MEKK3 PB1 HTS 108.
`COc1ccc(-c2nnc(SCC(=O)c3[nH]c(C)c(C(C)=O)c3C)o2)cc1` gave MEKK2 mut-MEK5 1, MEKK2wt PB1 HTS 102, GRK2 inh 0 and MEKK3 PB1 HTS 103.
Oc1c(/C=C/C=C/C=Nc2ccccc2)sc(=S)n1Cc1ccccc1 was read as MEKK2 mut-MEK5 0, GRK2 inh 2 and MEKK3 PB1 HTS 21*[inhibitor].
For CC(Sc1ccc([N+](=O)[O-])cn1)C(=O)Nc1nccs1 (stereo not drawn) the results were MEKK2 mut-MEK5 17, MEKK2wt PB1 HTS 157*, GRK2 inh 0 and MEKK3 PB1 HTS 103.
For Cc1[nH]c2ccccc2c1/C=N/NC(=O)c1cccc(Br)c1 the results were MEKK2 mut-MEK5 64*, MEKK2wt PB1 HTS 42*, GRK2 inh 0 and MEKK3 PB1 HTS 111.

Compound activity deposited in PubChem BioAssay by NMMLSC.
